Results published in PubChem BioAssay.
Active and inactive are the calls of the source.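 The calls were made as follows: active = GFP response below 50% of the DMSO control; inconclusive = fewer than 70 events counted for a yeast strain; inactive = the rest.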

assay: RPL19A-GFP modulators, yeast TOR pathway, confirmation, cell-based, S. cerevisiae, flow cytometry, cherry picks, mother/daughter gates (AID 2270); conditions: S. cerevisiae RPL19A-GFP strain, 3 h, at 10 µM, stronger effect = lower value, 100 = same GFP as DMSO wells

Structure (SMILES)	GFP response vs DMSO
CCOC(=O)c1ccc(NC(=O)CCc2nc(-c3ccc(C)cc3)no2)cc1	101% (inactive)
Cc1cccc(N2C(=O)C(Cl)=C(Nc3c(C)n(C)n(-c4ccccc4)c3=O)C2=O)c1C	102% (inactive)
Cc1noc2ncnc(Sc3ccc(Cl)cc3)c12	96.6% (inactive)
CCN(CC)c1ccc(/C=C/c2cccc[n+]2C)c(OC)c1	103% (inactive)
CC1=NOC(=O)/C1=C\c1ccc(-c2cc(Cl)ccc2Cl)o1	97.1% (inactive)
CCCN(c1ccccc1F)S(=O)(=O)c1cc(-c2cc(C)no2)ccc1OC	95.6% (inactive)
COc1ccccc1-c1noc(CCC(=O)Nc2cccc(C)c2)n1	99.9% (inactive)
O=C(c1ccc([N+](=O)[O-])o1)N1CCN(c2nc3ccc(F)cc3s2)CC1	99.8% (inactive)
COc1ccc(Br)cc1/C=C/C(=O)c1ccc(NC(C)=O)cc1	100% (inactive)
CCOc1ccc(/C=C/C(=O)c2c(O)cc(C)oc2=O)cc1	95.1% (inactive)
CN1CCN(C(c2ccc(C(F)(F)F)cc2)c2ccc3cccnc3c2O)CC1 (stereo not given)	93.6% (inactive)
O=C(NNC(=S)NC(=O)C12CC3CC(CC(C3)C1)C2)c1ccncc1	109% (inactive)
Cc1ccccc1NC(=O)c1ccccc1	96.6% (inactive)
Cc1cc(C(=O)Nc2nc(-c3ccccn3)cs2)ccc1[N+](=O)[O-]	104% (inactive)
N/C(=N\OC(=O)c1cccc(Br)c1)c1ccccc1	97.2% (inactive)
O=C(Nc1nccs1)C(c1ccccc1)N1CCCCC1 (stereo not given)	103% (inactive)
C=CCNC(=S)N/N=C(\C)c1cccc(OC)c1	100% (inactive)
O=[N+]([O-])c1cc(CN2CCN(c3cccc(C(F)(F)F)c3)CC2)c2cccnc2c1O	112% (inactive)
COc1ccccc1/C=C/C=N/NC(=O)c1cccs1	97.8% (inactive)
O=C(Oc1ccnc2cc(Cl)ccc12)N1CCCCCC1	99.3% (inactive)

Structure (SMILES)	GFP response vs DMSO
O=C(c1ccc([N+](=O)[O-])o1)N1CCN(c2nc3c(F)cc(F)cc3s2)CC1	80.1% (inactive)
Cc1nn(Cc2ccccc2Cl)c(C)c1C(=O)NCc1ccco1	99.3% (inactive)
N#C/C(=C\c1ccccn1)c1nc2ccccc2s1	170% (inactive)
Cc1ccc(NC(=O)c2ccc([N+](=O)[O-])o2)cc1C	100% (inactive)
O=C(N/N=C/c1ccc(-c2ccc(Br)cc2)o1)c1ccc2c(c1)OCO2	102% (inactive)
Cc1n[nH]c(C)c1N1C(=O)c2cccc3cc(Br)cc(c23)C1=O	95.2% (inactive)
CC(C)(C)NC(=O)c1ccccc1-c1nc(-c2ccccc2Cl)no1	94.8% (inactive)
CCn1c(=O)c(C(=O)NCCc2ccccc2)c(O)c2ccccc21	98.5% (inactive)
O=C(O)Cn1cc(/C=C/[N+](=O)[O-])c2ccccc21	97.6% (inactive)
O=[N+]([O-])c1cc(C(F)(F)F)ccc1Sc1ccc2ccccc2n1	95.8% (inactive)
Cc1ccc(NC(=S)c2nc3ccccc3[nH]2)cc1	101% (inactive)
CCOc1ccc(C(C)=O)cc1N1C(=O)C2C3C=CC(O3)C2C1=O (stereo not given)	100% (inactive)
O=C(CSc1nnc(-c2ccccn2)n1Cc1ccccc1)N1CCOCC1	103% (inactive)
Cc1cc(N2CCOCC2)n2nc(C)c(-c3ccccc3)c2n1	103% (inactive)
CCN(CC)CCN(C(=O)c1ccc2c(c1)CCCC2)c1nc2cc(OC)c(OC)cc2s1	94.1% (inactive)
COc1ccc(-c2ccc(CCC(=O)O)o2)cc1	97% (inactive)
COc1ccc(N2C(=O)C(Cl)=C(Nc3c(C)n(C)n(-c4ccccc4)c3=O)C2=O)cc1	102% (inactive)
Cn1ncc(N2CCN(S(=O)(=O)c3ccc(Br)cc3)CC2)c(Cl)c1=O	98.2% (inactive)
O=C(CCc1ccccc1)NNC(=S)NC(=O)c1ccccc1	106% (inactive)
Cc1ccc(C(=O)OCC(=O)Nc2ccccc2Sc2ccccc2)cc1C	99% (inactive)

same assay, conditions: S. cerevisiae RPL19A-GFP strain, 3 h, measured here: daughter cell gate, at 10 µM, stronger effect = lower value, 100 = same GFP as DMSO wells

Structure (SMILES)	GFP response vs DMSO
CCOC(=O)c1ccc(NC(=O)CCc2nc(-c3ccc(C)cc3)no2)cc1	102%
Cc1cccc(N2C(=O)C(Cl)=C(Nc3c(C)n(C)n(-c4ccccc4)c3=O)C2=O)c1C	102%
Cc1noc2ncnc(Sc3ccc(Cl)cc3)c12	94.9%
CCN(CC)c1ccc(/C=C/c2cccc[n+]2C)c(OC)c1	103%
CC1=NOC(=O)/C1=C\c1ccc(-c2cc(Cl)ccc2Cl)o1	93.9%
CCCN(c1ccccc1F)S(=O)(=O)c1cc(-c2cc(C)no2)ccc1OC	95.6%
COc1ccccc1-c1noc(CCC(=O)Nc2cccc(C)c2)n1	100%
O=C(c1ccc([N+](=O)[O-])o1)N1CCN(c2nc3ccc(F)cc3s2)CC1	100%
COc1ccc(Br)cc1/C=C/C(=O)c1ccc(NC(C)=O)cc1	98.4%
CCOc1ccc(/C=C/C(=O)c2c(O)cc(C)oc2=O)cc1	96.1%
CN1CCN(C(c2ccc(C(F)(F)F)cc2)c2ccc3cccnc3c2O)CC1 (stereo not given)	87.3%
O=C(NNC(=S)NC(=O)C12CC3CC(CC(C3)C1)C2)c1ccncc1	115%
Cc1ccccc1NC(=O)c1ccccc1	98.1%
Cc1cc(C(=O)Nc2nc(-c3ccccn3)cs2)ccc1[N+](=O)[O-]	107%
N/C(=N\OC(=O)c1cccc(Br)c1)c1ccccc1	96.4%
O=C(Nc1nccs1)C(c1ccccc1)N1CCCCC1 (stereo not given)	100%
C=CCNC(=S)N/N=C(\C)c1cccc(OC)c1	102%
O=[N+]([O-])c1cc(CN2CCN(c3cccc(C(F)(F)F)c3)CC2)c2cccnc2c1O	96.4%
COc1ccccc1/C=C/C=N/NC(=O)c1cccs1	97.3%
O=C(Oc1ccnc2cc(Cl)ccc12)N1CCCCCC1	97.3%

Structure (SMILES)	GFP response vs DMSO
O=C(c1ccc([N+](=O)[O-])o1)N1CCN(c2nc3c(F)cc(F)cc3s2)CC1	78%
Cc1nn(Cc2ccccc2Cl)c(C)c1C(=O)NCc1ccco1	101%
N#C/C(=C\c1ccccn1)c1nc2ccccc2s1	158%
Cc1ccc(NC(=O)c2ccc([N+](=O)[O-])o2)cc1C	104%
O=C(N/N=C/c1ccc(-c2ccc(Br)cc2)o1)c1ccc2c(c1)OCO2	98.6%
Cc1n[nH]c(C)c1N1C(=O)c2cccc3cc(Br)cc(c23)C1=O	95.9%
CC(C)(C)NC(=O)c1ccccc1-c1nc(-c2ccccc2Cl)no1	95.9%
CCn1c(=O)c(C(=O)NCCc2ccccc2)c(O)c2ccccc21	99.8%
O=C(O)Cn1cc(/C=C/[N+](=O)[O-])c2ccccc21	98.4%
O=[N+]([O-])c1cc(C(F)(F)F)ccc1Sc1ccc2ccccc2n1	97%
Cc1ccc(NC(=S)c2nc3ccccc3[nH]2)cc1	99.6%
CCOc1ccc(C(C)=O)cc1N1C(=O)C2C3C=CC(O3)C2C1=O (stereo not given)	105%
O=C(CSc1nnc(-c2ccccn2)n1Cc1ccccc1)N1CCOCC1	102%
Cc1cc(N2CCOCC2)n2nc(C)c(-c3ccccc3)c2n1	100%
CCN(CC)CCN(C(=O)c1ccc2c(c1)CCCC2)c1nc2cc(OC)c(OC)cc2s1	96%
COc1ccc(-c2ccc(CCC(=O)O)o2)cc1	95.1%
COc1ccc(N2C(=O)C(Cl)=C(Nc3c(C)n(C)n(-c4ccccc4)c3=O)C2=O)cc1	106%
Cn1ncc(N2CCN(S(=O)(=O)c3ccc(Br)cc3)CC2)c(Cl)c1=O	97.9%
O=C(CCc1ccccc1)NNC(=S)NC(=O)c1ccccc1	106%
Cc1ccc(C(=O)OCC(=O)Nc2ccccc2Sc2ccccc2)cc1C	97.8%
